This note sets out measurements from PubChem BioAssay (NCI).

Molecules are shown by their SMILES. The panel holds about 83,000 compounds, 20% with a hit somewhere; the sample as a whole holds those more often.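 Single-dose data. Exposure time 48 hours. Values below 10 considered active.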 Values without a mark were called inactive. Activity calls are given as the source filed them.

The test has as its system MDA-MB-468 breast. The test is described as follows: NCI-60 one-dose screen, 48 h (100 = growth as untreated, 0 = no growth, -100 = all killed). The note with it: 10 µM unless noted.
Take `CC1=C(SCC(=O)OCCCCCC(C)C)C(=O)c2ccccc2C1=O`: the growth was 65.5%.

As to `CCCCCCCCCCC(=O)CCCCCCCCCC`, the growth is 107%.

For `NC1CCC(Nc2nc(NCc3ccc(-c4ccccc4O)nc3)c3ncn(C4CCCC4)c3n2)CC1` (centres undefined), the growth is -73.7% (active).

Take `COc1ccc(NC(=O)C2c3ccccc3C(=O)N(CC(C)C)C2c2cccs2)cc1` (centres undefined): the growth was 82.3%.

Regarding `O=C(O)c1ccc(-c2ccc(/C=N/Nc3nc(Nc4ccccc4)nc(N4CCCCC4)n3)o2)cc1`, the growth was 92.1%.

As for `Cc1cc2nc3c4cc([N+](=O)[O-])cc([N+](=O)[O-])c4n(CCN(C)C)c3nc2cc1C`, the growth is 104%.

For the compound `Oc1ccccc1/C=N/Nc1ccc2ccccc2n1`, the growth is 15.1%.

On to `COc1ccc(-n2nc(C)c3c(Nc4ccc(NC(=O)Nc5ccc(Cl)c(C(F)(F)F)c5)cc4)ncnc32)cc1`, for which the growth is -19.9% (active).

Consider `CCN(Cc1ccccc1)C1CCN(Cc2cc(Br)ccc2O)CC1`, for which the growth is 25.5%.

As to `CCNC(=NCCCN(C)C)N/C(N)=N/c1nc2ccccc2s1`, the growth was 94.3%.

Turning to `c1n[nH]cc1-c1nc2ccc3[nH]ncc3c2c2c1CCCC2`, the growth is 15.2%.

For `COc1ccc2c(c1)OC13Oc4cc(OC)ccc4C=C1CCCC3=C2`, the growth is 56.3%.

With `COc1ccc(-c2nc3sc(C4CC4)nn3c2/C=C2/C(=O)Nc3ccc(OC)cc32)cc1`, the growth was 23.3%.

For the compound `COc1ccc(C2CC(c3cnccn3)=NN2)cc1OC` (centres undefined), the growth was 105%.

With `N=C(N)c1ccc(-c2ccc(-c3ccc(Cl)cc3Cl)o2)nc1`, the growth is -33.8% (active).

For the compound `COc1cc(-c2nc(SCCC(C)C)nc(N3CCOCC3)c2C#N)cc(OC)c1OC`, the growth was 98.2%.

`CCCNc1nc(SC)nc(-c2cccc(N)c2)c1C#N`: the growth was 114%.

As for `CN(C)C/C=C/C(=O)Nc1cc2c(Nc3ccc(F)c(Cl)c3F)ncnc2cc1OCCOC(F)F`, the growth was -40.8% (active).

With `COc1ccccc1S(=O)(=O)Nc1ccc2c3c(cc(CCC(=O)NCCCCNc4cccc5c4C(=O)N(C4CCC(=O)NC4=O)C5=O)cc13)C(=O)N2C` (centres undefined), the growth is -35.5% (active).

Turning to `N/C(=N\C(N)=N\c1nc2ccccc2s1)c1ccc(C(F)(F)F)cc1`, the growth is 107%.

For the compound `N=C(N)c1ccc(-c2ccc(-c3cncc4ccccc34)s2)s1`, the growth is -72% (active).

On to `CCOC(=O)c1[nH]c2cc(Cl)ccc2c1[C@@H](C(=O)NC(C)(C)C)N(CC)C(=O)CCCCC#Cc1cccc2c1CN(C1CCC(=O)NC1=O)C2=O` (some centres undefined), for which the growth was -14.3% (active).

Turning to `COc1ccc(-c2nc(NN)c3c(C)nn(-c4ccc(F)cc4)c3n2)cc1`, the growth was 25.8%.

Regarding `CCn1c(SCC(=O)Nc2cccc(C(=O)/C=C/c3ccc(C)cc3)c2)nc2ccccc2c1=O`, the growth is 58.7%.

On to `CC(=O)C1C(=O)C(=O)N(c2cccc([N+](=O)[O-])c2)C1=O` (centres undefined), for which the growth is 102%.

On to `O=C(CC12CC3CC(CC(C3)C1)C2)NCCOCCOCCOCCNC(=O)c1cc2c(o1)C(=O)c1ccccc1C2=O`, for which the growth is -34.8% (active).

Turning to `COc1cccc(/C=C2\Cc3ccccc3C2=O)c1`, the growth was 99.6%.

For the compound `Oc1ccccc1-c1nnco1`, the growth was 88.7%.

With `C/C(Cc1ccc(Cl)cc1)=C(\c1ccc(OCCN2CCCCCC2)cc1)c1ccc(OC(=O)c2ccccc2)cc1`, the growth was 48.1%.

Take `COc1ccc(-c2nc3sccn3c2/C=C/C(=O)c2c[nH]c3ccccc23)cc1`: the growth was 62.6%.

As to `CCCC(=O)NC(c1ccc2c(c1)OCO2)c1ccc2cccnc2c1O` (centres undefined), the growth is -16% (active).

With `CCN1CCN(CCC(=O)Nc2cccc(-n3cc(-c4ccncc4)c(-c4ccc(Cl)c(OC)c4)n3)c2)CC1`, the growth is -2.3% (active).

On to `N=C(N)c1ccc(-c2ccc(-c3ccc(F)cc3)s2)cc1`, for which the growth was -90.7% (active).

`CSc1nc2nc3c(nc2c(=O)n1C)C(=O)c1ccccc1C3=O`: the growth is -58.4% (active).

Regarding `C=C1C(=O)O[C@H]2[C@H]1CC/C(C(=O)Nc1ccc(OC)c(C(N)=O)c1O)=C\CC[C@@]1(C)O[C@@H]21`, the growth was 20.4%.

Take `FC(F)(F)c1ccc2nc(-c3nc(-c4ccccc4)n4ccccc34)[nH]c2c1`: the growth is 83.4%.

On to `COc1cc(-c2ccc3cc(OC)c(OC)c(OC)c3c2)cc(OC)c1OC`, for which the growth is 31.6%.

`O=C(NCCNC(c1ccccc1)C(NCCNC(=O)c1ccccc1)c1ccccc1)c1ccccc1` (centres undefined): the growth was 81.5%.

Turning to `COC(=O)/C=C/c1c(C2(C)NC(=O)c3ccccc3N2)c(=O)oc2ccc(Cl)cc12` (centres undefined), the growth is 88.7%.
